Records with an inconclusive call do not appear. Unmarked numbers belong to inactive results. Calls follow the shape of the dose curve; as a rule, active = well fitted inhibition curve with a large enough effect; inconclusive = small, poorly fitted or top-dose-only effect; inactive = flat fitted curve, though single readings scatter.
Molecular target: Luciferin 4-monooxygenase (Photinus pyralis) (UniProt P08659)
Assay: qHTS screen for small molecules that inhibit ELG1-dependent DNA repair: SAR in Biochemical Luciferin Assay
Conditions: purified firefly luciferase, luciferin luminescence counter-screen; series mostly up to 57.5 µM; activity change, negative = inhibition: at the top concentration
Source text: Cancer cells divide rapidly compared to normal cells in the body. During cell division, cancer cells need to duplicate their genome by DNA replication. The failure of genome duplication leads to cancer cells' death. Therefore, inhibitors of DNA replication could specifically kill cancer cells. Based on this concept, many chemotherapeutic agents were developed and have been used to treat cancer patients. However, there are a limited number of agents available in the clinical setting, and some of those that do exist have low efficacy and severe side effects. Therefore, if we can find the compounds that effectively block DNA replication either by directly damaging DNA or by inhibiting other cellular mechanisms, the options for cancer treatment will be broadened. With this in mind, we developed a quantitative high-throughput ELG1-luciferase reporter gene assay. Small molecules that specifically block ELG1 function in response to DNA damage can be identified by monitoring the suppression of luciferase activity. Since ELG1 defines a pathway for repairing DNA damage, agents blocking ELG1 function can be used to sensitize cancer cells to chemotherapeutic agents whose mechanism of action involves the induction of DNA damage. This counter assay is a luciferase assay, that following treatment with putative ELG1 antagonists, aims to eliminate luciferase enhancers/inhibitors. NIH Molecular Libraries Probe Production Network [MLPCN] NIH Chemical Genomics Center [NCGC] MLPCN Grant: R03 MH092164 Assay Provider: Kyungjae Myung, NHGRI, NIH
3 uL of substrate reagent will be pipetted into each well in 1536-well white, solid-bottom plates using a FRD dispenser, followed by addition of 23 nL of DMSO or compounds by pintool. After compound addition, 1 µL of luciferase will be added into the wells. The plates will be read in a ViewLux CCD-based plate reader.

| SMILES | activity change, negative = inhibition |
| --- | --- |
| CO/C1=C\C(C)=C\[C@@H](C)[C@@H](O)[C@H](C)C/C(C)=C/C=C/[C@H](OC)[C@H]([C@@H](C)[C@@H](O)[C@H](C)[C@H]2C[C@@H](O)[C@H](C)[C@@H](C(C)C)O2)OC1=O | 1.32% |
| COc1cc2c(cc1OC)C1C(=O)c3c(cc4c(c3O)C=CC(C)(C)O4)OC1CO2 (centres undefined) | -21.9% |
| CN[C@@H]1C[C@@]2(C)O[C@@H]([C@@H]1OC)n1c3ccccc3c3c4c(c5c6ccccc6n2c5c31)C(=O)NC4 | 3.86% |
| C[C@@H]1C[C@@H]2[C@H]([C@H]3C=C(COC(=O)c4ccccc4)[C@@H](O)[C@]4(O)[C@@H](O)C(OC(=O)c5ccccc5)=C[C@@]14C3=O)C2(C)C | -2.41% |
| COC[C@H]([C@@H](O)[C@@H](O)C(=O)NCC[C@@H](C)c1nc(/C=C/C[C@H]2OC3(C[C@H](O)[C@H]2C)OC([C@@H](C[C@@H](O)[C@@H](C)[C@@H](O)[C@@H](C)/C=C(C)/C(C)=C/C=C/C(C)=C\C#N)OC)[C@@H](OP(=O)(O)O)C3(C)C)co1)N(C)C (some centres undefined) | 3.95% |
| COc1cc2c(cc1OC)[C@@H]1C(=O)c3ccc4c(c3OC1CO2)CC(C(C)C)O4 (some centres undefined) | -6.85% |
| CCCCCCCCCCCCCC(=O)O[C@@H]1[C@@H](C)[C@@]2(O)[C@H](C=C(CO)C[C@]3(O)C(=O)C(C)=C[C@@H]23)[C@@H]2C(C)(C)C12OC(C)=O (some centres undefined) | -22.1% |
| CCCCCC1C(=O)O[C@H](C)[C@@H](NC(=O)c2cccc(NC=O)c2O)C(=O)OC(C)C1OC(=O)CC(C)C (some centres undefined) | 0.76% |
| C[C@@H]1C[C@H]2CC[C@H](O2)[C@H](C)C(=O)O[C@@H](C)C[C@@H]2CC[C@@H](O2)[C@@H](C)C(=O)O[C@H](C)C[C@H]2CC[C@H](O2)[C@H](C)C(=O)O[C@@H](C)C[C@@H]2CC[C@@H](O2)[C@@H](C)C(=O)O1 | -15.6% |

Source: PubChem BioAssay AID686933 (National Center for Advancing Translational Sciences (NCATS), 2013)
